Shown are actives, neighbours in structure and some others; about 2.6% of the full set was active somewhere.
MCL1 BIM primary: inhibitors of MCL1 binding to BIM-BH3, primary screen, biochemical, fluorescence polarization. GST-MCL1 / FITC-Bim-BH3 fluorescence polarization. Induced myeloid leukemia cell differentiation protein Mcl-1 (Homo sapiens), Q07820. 0.68% of 320,000 active. inhibition, % at 10.9 µM;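 active = inhibition above the mean inhibition of all tested compounds plus 3 SD, set per campaign, cut at about 40% in these data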;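 also: higher means more loss of mP so more displacement of Bim peptide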
eIF4E 4G PPI: eIF4E–eIF4G protein interaction inhibitors, primary screen, biochemical, uHTS, TR-FRET, eIF4GI fragment; AID 782, 2007; TR-FRET eIF4E-eIF4GI(517-606) binding, 2 h; inhibition, % at 21.7 µM; Eukaryotic translation initiation factor 4E (Mus musculus) + Eukaryotic translation …; 0.37% of 220,000 active;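 active = inhibition above about 30%, limit read from the data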
Target sequence (P63073 whole entry, looked up, the tested form may be a part): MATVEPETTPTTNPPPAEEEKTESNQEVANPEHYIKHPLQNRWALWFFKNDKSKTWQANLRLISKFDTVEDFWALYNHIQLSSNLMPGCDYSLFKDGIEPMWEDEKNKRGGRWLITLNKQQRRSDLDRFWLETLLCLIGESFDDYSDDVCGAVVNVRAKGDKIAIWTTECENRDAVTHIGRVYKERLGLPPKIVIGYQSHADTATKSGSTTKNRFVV
Target sequence (Q04637 whole entry, looked up, the tested form may be a part): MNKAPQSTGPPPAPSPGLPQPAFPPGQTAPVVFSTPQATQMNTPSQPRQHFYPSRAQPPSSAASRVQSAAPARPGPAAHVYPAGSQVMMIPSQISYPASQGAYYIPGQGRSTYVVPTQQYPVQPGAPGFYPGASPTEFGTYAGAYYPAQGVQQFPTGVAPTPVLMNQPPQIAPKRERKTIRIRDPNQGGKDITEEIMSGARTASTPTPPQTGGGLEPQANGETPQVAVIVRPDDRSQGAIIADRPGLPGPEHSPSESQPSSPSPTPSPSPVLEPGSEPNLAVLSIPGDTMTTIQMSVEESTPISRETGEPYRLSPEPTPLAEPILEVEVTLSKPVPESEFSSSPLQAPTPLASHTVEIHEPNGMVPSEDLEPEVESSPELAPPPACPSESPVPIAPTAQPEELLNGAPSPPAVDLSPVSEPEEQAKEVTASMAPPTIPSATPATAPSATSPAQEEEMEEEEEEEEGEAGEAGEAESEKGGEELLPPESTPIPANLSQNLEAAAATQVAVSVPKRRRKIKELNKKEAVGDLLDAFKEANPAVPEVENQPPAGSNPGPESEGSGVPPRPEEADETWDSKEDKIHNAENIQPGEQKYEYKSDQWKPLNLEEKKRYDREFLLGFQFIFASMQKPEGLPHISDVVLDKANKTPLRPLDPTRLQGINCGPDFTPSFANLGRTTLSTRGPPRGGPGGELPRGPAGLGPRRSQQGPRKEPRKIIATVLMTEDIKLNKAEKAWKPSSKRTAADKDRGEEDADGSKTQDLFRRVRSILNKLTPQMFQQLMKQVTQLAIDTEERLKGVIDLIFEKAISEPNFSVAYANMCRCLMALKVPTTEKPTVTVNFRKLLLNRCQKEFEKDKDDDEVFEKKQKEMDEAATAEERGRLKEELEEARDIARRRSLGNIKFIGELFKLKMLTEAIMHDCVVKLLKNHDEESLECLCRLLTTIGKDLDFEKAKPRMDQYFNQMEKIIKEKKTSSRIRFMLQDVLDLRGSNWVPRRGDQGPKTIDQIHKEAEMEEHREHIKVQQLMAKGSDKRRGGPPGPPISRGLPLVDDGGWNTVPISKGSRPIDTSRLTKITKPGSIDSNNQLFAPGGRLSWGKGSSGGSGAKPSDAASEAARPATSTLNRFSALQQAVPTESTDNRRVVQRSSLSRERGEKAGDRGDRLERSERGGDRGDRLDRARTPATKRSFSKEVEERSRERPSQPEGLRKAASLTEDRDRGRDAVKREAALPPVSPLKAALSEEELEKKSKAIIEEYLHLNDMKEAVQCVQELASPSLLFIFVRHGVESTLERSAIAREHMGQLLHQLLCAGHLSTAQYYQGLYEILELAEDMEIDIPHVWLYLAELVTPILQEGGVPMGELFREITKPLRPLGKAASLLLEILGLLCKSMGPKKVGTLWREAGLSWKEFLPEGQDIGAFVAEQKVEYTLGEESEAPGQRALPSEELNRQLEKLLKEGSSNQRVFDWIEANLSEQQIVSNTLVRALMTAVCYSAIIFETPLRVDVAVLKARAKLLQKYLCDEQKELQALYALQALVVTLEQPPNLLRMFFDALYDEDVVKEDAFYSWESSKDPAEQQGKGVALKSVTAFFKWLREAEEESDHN
14-3-3 Bad PPI: inhibitors of 14-3-3 zeta/Bad binding, primary screen, biochemical, TR-FRET, bovine 14-3-3 zeta. inhibition, % at 21.7 µM. AID 781, 2007. 0.71% of 220,000 active. TR-FRET 14-3-3zeta/Dy647-pBad peptide displacement, 1 h;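 active = inhibition above about 70%, limit read from the data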
Bim-Mcl-1: inhibitors of Bim peptide binding to Mcl-1, primary screen, biochemical, bead-based flow cytometry, multiplex; Induced myeloid leukemia cell differentiation protein Mcl-1 (Homo sapiens), Q07820; Bim peptide-Mcl-1 binding; inhibition, % at 10 µM; 0.1% of 190,000 active; AID 1009, 2008; in the data active = inhibition above about 40%
Mcl1-Bid inh: Mcl-1/Bid binding inhibitors, primary screen, biochemical, TR-FRET, 1536-well. Induced myeloid leukemia cell differentiation protein Mcl-1 (Homo sapiens), Q07820. TR-FRET Mcl-1/Bid-Dy647 peptide binding. inhibition, % at 21.7 µM. 0.97% of 220,000 active;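 active = compounds that cut the binding signal by more than half at the single screening dose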;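 also: His-tagged Mcl-1 with europium anti-His antibody binding Bid BH3 peptide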
Mcl1-Noxa inh: Mcl-1/Noxa binding inhibitors, primary screen, biochemical, TR-FRET, 1536-well. AID 1022, 2008. inhibition, % at 21.7 µM. 1.5% of 220,000 active. TR-FRET Mcl-1/Noxa peptide binding, 2 h;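 active = compounds that cut the protein-peptide binding signal by more than 50% relative to plate controls in a single-dose test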;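 also: His-tagged Mcl-1 with rhodamine Noxa BH3 peptide and terbium anti-His antibody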
BCLXL inh confirm: Bcl-xL inhibitors blocking Bim BH3 binding, confirmation, counter-screen for MCL1 inhibitor project, biochemical, fluorescence polarization; shares compounds with MCL1 BIM primary; GST-Bcl-xL / FITC-Bim BH3 peptide FP binding; 54% of 1,700 active; inhibition, % at 10.9 µM;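 active = inhibition above a cutoff equal to the mean inhibition of all tested compounds plus 3 SD, cut at about 30% in these data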
MCL1 inh confirm: inhibitors of MCL1 binding to BIM-BH3, confirmation, biochemical, fluorescence polarization, triplicate | shares compounds with MCL1 BIM primary | GST-MCL1 / FITC-Bim-BH3 fluorescence polarization | inhibition, % at 10.9 µM | 61% of 1,700 active | AID 2168, 2009;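 active = inhibition above the average of all tested compounds plus 3 SD, cut at about 40% in these data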
Numbers stand for hits; – = inactive; · = no result shown; + = active, no number.

SMILES	MCL1 BIM primary	eIF4E 4G PPI	14-3-3 Bad PPI	Bim-Mcl-1	Mcl1-Bid inh	Mcl1-Noxa inh	BCLXL inh confirm	MCL1 inh confirm
CN1C(=O)N(C)C(=O)C2(Cc3cc(N)ccc3N3CCN(c4ccccc4F)CC32)C1=O (stereo not given)	–	–	82	–	91	57	·	·
O=C(/C=C/c1c[nH]c2ccccc12)c1c(O)n(CCc2ccccc2)c(=O)[nH]c1=O	–	–	–	·	–	–	·	·
CC(C)(C)N1C(=O)NC(=O)/C(=C\c2ccc3c(c2)CCN3CCCCl)C1=O	–	–	–	·	–	–	·	·
COC(=O)C1C=C2c3cccc4[nH]cc(c34)CC2N(C)C1 (stereo not given)	·	–	–	·	–	–	·	·
O=C1C=C2C=C[C@@H]3CC2(O1)[C@H]1CCCCN31	125	·	·	·	·	·	–	–
C=CCn1c(O)c(/C=N/N2CCCCC2c2cccnc2)c(=O)[nH]c1=S (stereo not given)	–	–	–	–	–	–	·	·
CCC(CO)NC(=O)C1C=C2c3cccc4[nH]cc(c34)CC2N(C)C1 (stereo not given)	47	–	–	·	–	–	96	111
Cc1cccc(N2C(=O)NC(=O)/C(=C\C=C\c3ccco3)C2=O)c1	–	–	–	·	–	–	·	·
Cc1ccc(/C=C2\C(=O)NC(=S)N(c3cccc(F)c3)C2=O)o1	–	·	·	·	·	·	·	·
CCn1c(C)c(C(=O)Nc2ccc(OC)cc2)c2cc(OC)ccc21	–	·	·	·	·	·	·	·
COC(=O)C1=C(c2ccc(S(C)(=O)=O)cc2)C[C@@H]2CC[C@H]1N2C(=O)NCc1ccc(C(F)(F)F)cc1	–	·	·	·	·	·	·	·
COc1ccc(Cl)cc1C(=O)C1CCCN(Cc2cnc(C)s2)C1 (stereo not given)	–	–	–	–	–	–	·	·
C=CCN(CC#CCOc1ccccc1OC)CC=C	–	–	–	–	–	–	·	·
CC[C@@H](CO)NC(=O)[C@@H]1C=C2c3cccc4c3c(cn4C)C[C@H]2N(C)C1	171	–	–	–	–	–	–	42
COc1ccc(P2(=O)Nc3ccccc3N2)cc1	51.8	–	–	–	–	–	·	·
C[C@H](NC(=O)N1C[C@H]2C[C@@H](C1)c1cccc(=O)n1C2)C(=O)Nc1ccccc1F	–	·	·	·	·	·	·	·
CN1CCN(c2ccc([N+](=O)[O-])c3no[n+]([O-])c23)CC1	+	–	–	·	–	–	149	180
N#CC(C#N)=Cc1ccc(C=C(C#N)C#N)cc1	·	–	–	·	–	–	·	·
CNc1ccc2nc3ccccc3[n+](C)c2c1	185	·	·	·	·	·	118	169
CN1CC=C(/C=C/c2ccc(-c3ccccc3)cc2)CC1	–	·	·	·	·	·	·	·
Cc1cc(N2CCCC2)ccc1C=C(C#N)C#N	180	–	–	–	–	–	85	108
NNC(N)=O	–	·	·	·	·	·	·	·
N#CC(C#N)=NNc1ccc(S(N)(=O)=O)cc1	–	–	–	·	–	87.9	·	·
CN1C(=O)C(=Cc2cn(CC(=O)N3CCCC3)c3ccccc23)C(=O)N(C)C1=O	–	·	·	·	·	·	·	·
COc1ccc(N/N=C/c2c(O)n(-c3ccc(C)c(C)c3)c(=O)[nH]c2=O)cc1	54	–	–	–	–	–	–	–
SMILES	MCL1 BIM primary	eIF4E 4G PPI	14-3-3 Bad PPI	Bim-Mcl-1	Mcl1-Bid inh	Mcl1-Noxa inh	BCLXL inh confirm	MCL1 inh confirm
COc1ccc2c(c1O)-c1c(OC)c(OC)cc3c1[C@H](C2)N(C)CC3	–	·	·	·	·	·	·	·
C[n+]1c2ccccc2nc2ccc(NCCO)cc21	82	·	·	·	·	·	78	84
CCCN1CCc2cccc3c2[C@H]1Cc1ccc(O)c(O)c1-3	46	·	·	·	·	·	54	85
O=C1NC(=S)N(c2ccc(F)cc2)C(=O)/C1=C/c1ccco1	68	·	·	·	·	·	73	62
CC(C)C[C@H]1C(=O)N2CCC[C@H]2[C@]2(O)O[C@](NC(=O)[C@@H]3C=C4c5cccc6[nH]cc(c56)C[C@H]4N(C)C3)(C(C)C)C(=O)N12	+	·	·	·	·	·	93	114
COC(=O)C1=C(c2ccc3ccccc3c2)C[C@@H]2CC[C@H]1N2C(=O)N1CCCCC1	–	·	·	·	·	·	·	·
CN1CCN(c2ccc3c(c2)S(=O)(=O)c2ccccc2C3=O)CC1	85	·	·	·	·	·	63	84
CCOc1ccc(-n2c(O)c(/C=C3\C=Nc4ccccc43)c(=O)[nH]c2=O)cc1	79	·	·	·	·	·	–	–
O=C1NC(=O)N(c2ccc(Cl)cc2)C(=O)/C1=C\c1ccc(Sc2nc3ccccc3[nH]2)o1	74	–	–	–	–	68	–	64
C#C[C@]1(O)CC[C@H]2[C@@H]3CCC4=Cc5nc6nc7ccccc7n6cc5C[C@]4(C)[C@H]3CC[C@@]21C	60	·	·	·	·	·	–	–
Nc1c(C(=O)NC2CCCC2)c2nc3ccccc3nc2n1CC1CCCO1 (stereo not given)	–	–	–	–	–	–	·	·
COc1ccc(OC)c(N2C(=O)/C(=C/c3ccco3)C(=O)NC2=S)c1	87	·	·	·	·	·	71	78
COc1ccc(OC)c(N2C(=O)NC(=O)/C(=C/c3ccc([N+](=O)[O-])s3)C2=O)c1	46	–	–	–	–	69	76	108
O=C1CCCC2=C1C(c1cccnc1)Nc1ccccc1N2 (stereo not given)	–	–	–	–	–	–	·	·
CCN1C(=O)NC(=O)/C(=C\c2cn(CC(=O)N3CCCCC3C)c3ccccc23)C1=O (stereo not given)	81	·	·	·	·	·	162	+
CN1CCN(c2cccc3c2C(=O)c2ccccc2C3=O)CC1	·	–	–	–	–	–	·	·
COc1ccc(N2C(=O)/C(=C/c3cc(C)n(-c4ccc(C)cn4)c3C)C(=O)NC2=S)c(OC)c1	–	–	–	–	–	–	·	·
CN1C(=O)/C(=C\c2ccc(N3CCCCCC3)cc2)C(=O)NC1=S	–	–	–	·	–	–	·	·

From PubChem BioAssay
